Screening results: PubChem, The Scripps Research Institute Molecular Screening Center
The list is not random: actives were taken first. Their share in the collection is about 4.1%.
ssDAF12 agonist – S. stercoralis DAF-12 activation, primary screen; AID 652126; 370,000 tested, 1% active; HEK293 ssDAF-12/GRIP1 lit1-tk-luc reporter, luminescence; % of 3 µM dafachronic acid response; activation, % at 6.8 µM;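 active = activation above the mean over all tested compounds plus 3 SD, cut at about 0.9% in these data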
hgDAF-12 ag – agonists of H. glycines DAF-12 nuclear receptor; HEK293 GAL4-hgDAF12 UAS-luciferase reporter, agonist luminescence; normalized to butyrate control; activation, % at 6.8 µM; 370,000 tested, 1.8% active;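 active = activation above a cutoff set at the mean of all screened compounds plus 3 SD, cut at about 10% in these data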
DAX1 inh-1 – inhibits human nuclear receptor DAX1; P51843; HEK293 Gal4-DAX1 luciferase reporter, luminescence; inhibition, % at 6.75 µM; 340,000 tested, 0.99% active; AID 504766;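 active = inhibition above the mean over all tested compounds plus 3 SD, cut at about 4.2% in these data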;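 also: inhibition shows as a rise in luminescence from relieved DAX1 repression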
Target sequence (P51843 207-470 limits assumed): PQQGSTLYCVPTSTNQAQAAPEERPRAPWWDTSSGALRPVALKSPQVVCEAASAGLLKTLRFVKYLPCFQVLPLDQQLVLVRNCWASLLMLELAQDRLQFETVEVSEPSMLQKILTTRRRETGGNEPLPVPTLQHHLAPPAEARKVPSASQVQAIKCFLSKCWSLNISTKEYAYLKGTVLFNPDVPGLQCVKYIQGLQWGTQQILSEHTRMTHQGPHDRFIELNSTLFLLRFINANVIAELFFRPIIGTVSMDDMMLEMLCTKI
DAX1 inh-2 – DAX1 (NR0B1) inhibition, primary screen; HEK293T StAR-luciferase reporter, SF-1/DAX-1 repression relief; inhibition, % at 6.8 µM; 370,000 tested, 1.1% active;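 active = inhibition above the mean over all tested compounds plus 3 SD, cut at about 3.6% in these data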;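 also: higher inhibition means more luminescence from relief of DAX-1 repression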
hcDAF12 agonist – activates DAF-12 receptor from parasite H. contortus; HEK293 hcDAF-12 lit1-tk-luc reporter, luminescence; 0% DMSO, 100% Δ7-dafachronic acid; activation, % at 6.8 µM; 370,000 tested, 1.4% active;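 active = activation above the mean of all tested compounds plus 3 SD, cut at about 5.5% in these data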
Large screens that a line does not name were inactive.

O=C(COC(=O)C1CC1)c1c[nH]c2ccccc12	ssDAF12 agonist 1.1, hcDAF12 agonist 6.2
O=C(CSCc1ccccc1)Nc1ccc2c(c1)OCO2	DAX1 inh-2 3.8
Cc1ccc2[nH]cc(CCNC(=O)c3ccc4c(c3)OCO4)c2c1	none
CCOc1cc(C2Nc3ccccc3C(=O)N2c2ccccc2)c(Br)cc1OCC(=O)O (stereo unspecified)	none
O=C(NCCCN1CCOCC1)c1ccc2ccccc2c1	none
Nc1oc2ccccc2c1C(=O)Cc1ccccc1O[C@@H]1O[C@H](CO)[C@@H](O)[C@H](O)[C@H]1O	none
COc1ccccc1C(=O)n1ccc2ccc(-c3ccc4ccn(Cc5ccccc5)c4c3)cc21	none (no result: DAX1 inh-1)
CCOc1ccccc1CN1CCN(CC2CC2)CC1CCO (stereo unspecified)	none
Cc1ccc(NC2=CC(=O)CC(c3ccco3)C2)c(N)c1 (stereo unspecified)	ssDAF12 agonist 1.6, hgDAF-12 ag 10.6
O=C(NCCCc1ccccc1)[C@@H]1Cc2ccccc2CN1	none
COc1cccc(Cn2cc(COC(=O)NCC(C)C)nn2)c1	none (no result: DAX1 inh-1)
O=C(CCO)c1ccc(O)cc1	DAX1 inh-1 4.3
CCN(CC)C(=O)[C@H]1C[C@H](CC(=O)NCCN2CCOCC2)C(=O)N2CCc3c([nH]c4ccc(Cl)cc34)[C@]12C	none
O=C(CCc1ccccc1)Nc1ccc2ccccc2n1	hgDAF-12 ag 12.2
C[C@H](CCC(=O)N(c1ccccc1)c1ccccc1)CC1CCCCC1	none (no result: DAX1 inh-1)
CC(=O)N1CCN(c2ccc(NC(=O)c3ccc4ccccc4c3)cc2)CC1	none
CCOC(=O)CSc1nc2cc(C)cc(C)c2cc1C#N	none
CCN(CC)C(=N)/C(C#N)=N/Nc1ccc(C)cc1	DAX1 inh-1 7.1
Cc1ccc(NC(=O)CSc2ccccc2NC(=O)c2cccc(Cl)c2)cc1Cl	none
N/C(=N\OC(=O)C12CC3CC(CC(C3)C1)C2)c1ccccn1	hgDAF-12 ag 10.9
CC1NC(=O)c2cc3ccccc3cc2-n2c1nc1cc(F)ccc1c2=O (stereo unspecified)	ssDAF12 agonist 1.8
O=C(CSc1nc2ccccc2c(=O)n1NC(=O)c1ccccc1)c1ccc(Cl)cc1	hgDAF-12 ag 12
CCOc1ccc(/C=C2\SC(=S)N(N3C(=O)C4CC4C3=O)C2=O)cc1 (stereo unspecified)	hcDAF12 agonist 5.7
CCCCN(C)C(=O)c1ccc2c(c1)N(CC)C(=O)c1ccccc1S2=O (stereo unspecified)	DAX1 inh-1 4.7
O=C1C2CCCN2C(c2ccccc2F)N1c1ccc(Cl)cc1 (stereo unspecified)	none
CC1=C(C(=O)NC(C)CCc2ccccc2)C2(CCC(C)CC2)OC1=O (stereo unspecified)	DAX1 inh-1 5.1
COc1cc(CCC(=O)NC2(C)CCS(=O)(=O)C2)cc(OC)c1OC (stereo unspecified)	none
CC1(C)Nc2ccccc2C(=O)N1NC(=O)c1ccccc1	hcDAF12 agonist 5.7
Cc1cc(C(=O)Nc2sccc2C#N)c2ccccc2n1	hcDAF12 agonist 5.9
FC(F)(F)c1ccccc1Cc1c(-c2ccc(Cl)cc2)nc2c3ccccc3ccn12	ssDAF12 agonist 1.8 (no result: DAX1 inh-1)
Fc1ccc(-c2csc(/C=C/c3ccc4c(c3)OCO4)n2)cc1	ssDAF12 agonist 1.1
COc1ccc(OCC(=O)Nc2ccc(C(=O)Nc3ccccc3C(=O)O)cc2)cc1	none
O=C(c1ccc(N2CCOCC2)cc1)c1cccs1	hgDAF-12 ag 12, DAX1 inh-2 3.8
Cc1nn2c(-c3ccc(F)cc3)ccnc2c1Br	none
Cc1ccc(OCC(=O)Nc2ccccc2[N+](=O)[O-])c(Br)c1	ssDAF12 agonist 1.0
COc1ccc(C(=O)Nc2ccc(S(=O)(=O)Nc3cc(C)nc(C)n3)cc2)cc1OC	none
O=C(CC(=O)c1ccccc1)Nc1ccc2c(c1)OCCO2	hgDAF-12 ag 11.9
O=S(=O)(c1ccc(NC(=S)Nc2ccc3c(c2)OCO3)cc1)N1CCOCC1	none
Cc1ccc(N=Nc2c(N)n(-c3ccccc3)[nH]c2=O)cc1	hcDAF12 agonist 5.6
O=C(Nc1ccc2c(c1)OCCO2)c1cnn(-c2ccccc2)n1	DAX1 inh-2 4.2
O=S(=O)(c1ccccc1)N1CCN(S(=O)(=O)c2ccc3c(c2)OCCO3)CC1	none (no result: DAX1 inh-1, DAX1 inh-2)
C=CCCC(=O)N1CCC(C(=O)NC2CCCc3ccccc32)CC1 (stereo unspecified)	none (no result: DAX1 inh-1)
O=C(NNC(=S)NC(=O)c1sc2ccccc2c1Cl)c1ccc(Cl)cc1	ssDAF12 agonist 1.2
CNc1cnc(-c2ccc(F)c(F)c2F)cn1	hgDAF-12 ag 12, DAX1 inh-2 3.8 (no result: DAX1 inh-1)
O=C(c1cccc(F)c1)n1ccc2ccc(-c3ccc4ccn(Cc5ccccc5)c4c3)cc21	none (no result: DAX1 inh-1)
c1ccc(-c2ccc3c(n2)CCCN3Cc2ccccn2)cc1	none (no result: DAX1 inh-1)
O=[N+]([O-])c1ccc(-c2c(-c3ccccc3)ncc3cc(F)ccc23)cc1	none
CCn1c(C)nc2cc(C(=O)OC)ccc21	none
CCCn1c2ccccc2c2cnn(CC(=O)NCCCOC)c(=O)c21	none
Cc1cccn2c(=O)c3cc(C(=O)N4CCCC(C)C4)sc3nc12 (stereo unspecified)	ssDAF12 agonist 1.2
CCCc1cc2c(=O)c(-c3ccc4c(c3)OCCO4)coc2cc1OC(=O)c1ccco1	none
COC(=O)[C@]12C[C@H](CC(=O)NCc3cccc(C(F)(F)F)c3)C(=O)N(Cc3cccc4ccccc34)C1=C[C@H](C(C)C)O[C@@H]2C1CC1	none (no result: DAX1 inh-1)
O=C(CCCc1ccccc1)Nc1nnc(C(F)(F)F)s1	none
O=C(NNC(=O)c1ccncc1)NC1CCCCC1	DAX1 inh-1 4.8
N/C(=N\OC(=O)c1ccc2c(c1)OCO2)c1ccncc1	DAX1 inh-1 5.1
Nc1c(C(=O)N/N=C/c2cccnc2)oc2nc(-c3ccco3)cc(-c3ccco3)c12	ssDAF12 agonist 0.9 (no result: DAX1 inh-1)
CCC(=O)Nc1ccc(OCC2CCCO2)cc1 (stereo unspecified)	none
CC(C)(C)OC(=O)NC1CONC1=O (stereo unspecified)	none
Cc1ccc(-c2c(C(=O)NC3CCCC3)oc(=O)c3ccccc23)cc1	none (no result: DAX1 inh-1)
CCOc1ccc(S(=O)(=O)N(CC)CC)cc1NC(=O)CSCc1c(C)noc1C	none
COc1ccc(C(=O)NCc2nc(C)c(C)s2)cc1OC1CCN(C(C)C)CC1	none
CN1CCN(CC(=O)c2ccccc2F)CC1	none
Cc1onc(-c2ccccc2)c1C(=O)NCCSCc1ccco1	none
CCN(CC)c1ccc(/C=N/NC(=O)c2cc3ccccc3[nH]2)cc1	none
CN(CCc1ccccn1)C(=O)c1cccnc1Oc1ccccc1	DAX1 inh-1 6.4
Cc1cc(NC(=O)Nc2ccc(Cl)c(Cl)c2)n(-c2ccccc2)n1	DAX1 inh-1 4.8
